{"source": "PubChem BioAssay AID651958", "about": "(The Scripps Research Institute Molecular Screening Center, 2012)", "note": "Screen size: about 370,000 compounds; about 2,000 (0.54%) were called active. The sample as a whole holds a higher share of actives than the screen did. A number with no mark means an inactive call. Cut-off read from the data, not from the text of the source: active = inhibition above about 30%; inactive = the rest.", "data": [{"test_system": "Crimean-Congo hemorrhagic fever virus L polyprotein viral ovarian tumor (vOTU) protease domain", "assay": "CCHFV vOTU protease inhibitors, primary screen, biochemical, Pep-AMC substrate, fluorescence (AID 651958); note: 0% = vehicle wells with enzyme and 100% = no enzyme wells", "details": "at 11.5 µM, active compounds read high", "values": [{"smiles": "COC(=O)c1ccc(CN2C(=O)[C@]3(OCCC=C[C@H]3C)c3c(Br)cccc32)cc1", "inhibition": "10.2%"}, {"smiles": "COc1ccc(NC(=O)NN2CCN(C)CC2)c(OC)c1", "inhibition": "4.34%"}, {"smiles": "N[C@@H](Cc1ccccc1)C(=O)N1CCOCC1", "inhibition": "-2.24%"}, {"smiles": "Cc1cc(NS(=O)(=O)c2ccccc2)no1", "inhibition": "-7.1%"}, {"smiles": "N#C/C(=C\\c1ccccc1)c1n[nH]c(Cn2cncn2)n1", "inhibition": "4.11%"}, {"smiles": "Cc1cc(C(=O)COc2ccccc2[N+](=O)[O-])c(C)n1-c1cccc(S(=O)(=O)N2CCOCC2)c1", "inhibition": "15.2%"}, {"smiles": "CN(C)N1C(N)=C(C#N)C(c2ccc(Br)cc2)C2=C1CCCC2=O", "note": "(stereo not given)", "inhibition": "35.1% (active)"}, {"smiles": "O=[N+]([O-])c1ccc(NS(=O)(=O)c2ccccc2)c(Cl)c1", "inhibition": "12.9%"}, {"smiles": "O=C(CSc1nc2[nH]ncc2c(=O)[nH]1)Nc1ccc(F)cc1", "inhibition": "-2.83%"}, {"smiles": "CCOC(=O)[C@H]1[C@H]2COc3ccccc3[C@@H]2N2C(=O)CN(Cc3ccccc3)C(=O)[C@@]12C", "inhibition": "-6.74%"}, {"smiles": "O=C(Cn1cnc2c(OCc3ccccc3)ncnc21)NCc1nc2ccccc2[nH]1", "inhibition": "-9.89%"}, {"smiles": "CC(C)c1c(CN(C)C(C)Cc2ccccc2)n(C)n(-c2ccccc2)c1=O", "note": "(stereo not given)", "inhibition": "3.82%"}, {"smiles": "O=C(N/N=C/c1ccc(O)c(O)c1)C1c2ccccc2Oc2ccccc21", "inhibition": "4.82%"}, {"smiles": "O=C(CNCc1ccco1)Nc1cc(S(=O)(=O)N2CCOCC2)ccc1N1CCCC1", "inhibition": "-3.18%"}, {"smiles": "C=CCn1c(SCc2cccc(F)c2)nc2cc(C(=O)N3CCC(C(N)=O)CC3)ccc2c1=O", "inhibition": "14.2%"}, {"smiles": "Cc1noc(C)c1S(=O)(=O)Nc1ccc(C(=O)O)cc1", "inhibition": "7.91%"}, {"smiles": "COc1ccc(CN2C(CC(=O)Nc3cccnc3)c3ccc(C(F)(F)F)cc3S2(=O)=O)cc1", "note": "(stereo not given)", "inhibition": "1.05%"}, {"smiles": "CCCCN(CC(=O)Nc1cccc(S(=O)(=O)N2CCCC2)c1)Cc1nc2ccccc2c(=O)[nH]1", "inhibition": "3.14%"}, {"smiles": "O=C(CSc1nnc(COc2ccccc2)n1Cc1ccco1)c1ccc2ccccc2c1", "inhibition": "7.39%"}, {"smiles": "CCN(C[C@H]1N[C@@](CC)(C(=O)OC)[C@H]2C(=O)N(Cc3ccccc3)C(=O)[C@@H]12)S(=O)(=O)c1ccc(C(F)(F)F)cc1", "inhibition": "29.7% (active)"}, {"smiles": "CN1CCN(Cc2nc3cc(NC(=O)COc4ccc([N+](=O)[O-])cc4)ccc3n2C)CC1", "inhibition": "33.6% (active)"}, {"smiles": "COc1ccc(C(N)c2csc(NC(=O)Nc3cccc(C(F)(F)F)c3)n2)cc1", "note": "(stereo not given)", "inhibition": "36.4% (active)"}, {"smiles": "CCN(CC)C(=O)[C@@H]1C=C2c3cccc4[nH]c(Br)c(c34)C[C@H]2N(C)C1", "inhibition": "33.8% (active)"}, {"smiles": "Cc1ccnc(NS(=O)(=O)c2ccc(NC(=O)c3oc4ccccc4c3C)cc2)n1", "inhibition": "29.9% (active)"}, {"smiles": "Cc1cccc(N)c1SC1CCCCC1O", "note": "(stereo not given)", "inhibition": "-10%"}]}]}
